Results published in PubChem BioAssay (EPA / NIEHS).
Records with an inconclusive call do not appear. Calls of active or inactive are those of the source. Rule for the calls, unless noted: active = hit-call score of the fitted dose curve at least 0.9, where 1 is the maximum; inactive = score below 0.9.

Assays:
[1] = ACEA_ER_80hr: ACEA Biosciences xCELLigence Real-Time Cell Analysis on Estrogen Receptor Agonism for Proliferation (AID 2282667; active = hit-call score of the fitted dose curve at least 0.9, where 1 is the maximum); settings: T47D proliferation, impedance (xCELLigence), 80 h
In short: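 Cell-growth kinetics were measured by impedance in T47D cells treated continuously with compound (top 100 uM final, 1:4 steps, 8 points). Activity at 80 h was scored as signal gain over the DMSO baseline.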

[2] = ATG_CRE_CIS: Attagene CIS-FACTORIAL HepG2 Assay for human cAMP Responsive Element (CRE) binding protein 3 (AID 2282926); settings: HepG2 CRE cis-reporter, Attagene multiplexed mRNA; actives raise or lower the signal
In short: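 Cells carrying cis-regulated reporter constructs respond through their own endogenous factors. After 24 h treatment, RNA is reverse-transcribed, amplified, labelled and sized by capillary electrophoresis; up- and down-regulation are both scored against vehicle.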

[3] = biological target: CCAAT/enhancer-binding protein beta (Homo sapiens) (UniProt P17676); assay: ATG_C_EBP_CIS: Attagene CIS-FACTORIAL HepG2 Assay for human CCAAT/Enhancer Binding Protein (C/EBP) beta (AID 2282927); settings: HepG2 Attagene cis-factorial transcription factor reporter; actives raise or lower the signal
CCAAT/enhancer-binding protein beta (Homo sapiens), sequence (P17676 whole entry, looked up): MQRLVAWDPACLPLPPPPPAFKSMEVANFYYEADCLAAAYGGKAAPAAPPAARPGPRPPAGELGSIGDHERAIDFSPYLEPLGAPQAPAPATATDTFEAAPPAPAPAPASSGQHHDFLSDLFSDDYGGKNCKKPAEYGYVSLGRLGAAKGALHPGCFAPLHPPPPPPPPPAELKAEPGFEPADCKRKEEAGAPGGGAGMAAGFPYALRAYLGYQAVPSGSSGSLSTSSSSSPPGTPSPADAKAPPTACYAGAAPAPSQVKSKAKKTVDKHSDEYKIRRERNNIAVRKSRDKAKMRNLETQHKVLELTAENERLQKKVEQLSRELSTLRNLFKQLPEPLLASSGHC
In short: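 HepG2 transiently transfected with multiplexed reporter units under cis-regulatory promoters reporting endogenous C/EBPb activity. After 24 h exposure, reporter mRNA assayed by RT-PCR, fluorescent labelling, HpaI digestion and capillary electrophoresis; bidirectional fitting versus DMSO.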

[4] = ATG_CMV_CIS: Attagene CIS-FACTORIAL HepG2 Assay for human CMV (Internal Marker) (AID 2282928); settings: HepG2 CMV promoter reporter, transcription factor profiling; actives raise or lower the signal;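 note: endpoint acts as a background internal control marker rather than a target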
In short: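 Bidirectional fits against DMSO are applied to reporter mRNA, read by RT-PCR with capillary electrophoresis, from HepG2 cells exposed 24 h. The endpoint serves as an internal CMV background marker within the cis-factorial reporter panel.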

[5] = ATG_DR4_LXR_CIS: Attagene CIS-FACTORIAL HepG2 Assay for human Liver X Receptor (LXR), DR4 submotif (AID 2282929); settings: HepG2 Attagene DR4 cis-reporter, mRNA transcription; actives raise or lower the signal
In short: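 After transient transfection with multiplexed cis-promoter reporter units, HepG2 cells received test chemicals for 24 h. Reporter mRNA induction, detected by fluorescence after RT-PCR and capillary electrophoresis, was scored relative to DMSO.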

[6] = biological target: Aryl hydrocarbon receptor (Homo sapiens) (UniProt P35869); assay: ATG_Ahr_CIS: Attagene CIS-FACTORIAL HepG2 Assay for human Aryl Hydrocarbon Receptor (Ahr) (AID 2282930); settings: HepG2 AhR cis-factorial reporter transcription; actives raise or lower the signal
Aryl hydrocarbon receptor (Homo sapiens), sequence (P35869 whole entry, looked up): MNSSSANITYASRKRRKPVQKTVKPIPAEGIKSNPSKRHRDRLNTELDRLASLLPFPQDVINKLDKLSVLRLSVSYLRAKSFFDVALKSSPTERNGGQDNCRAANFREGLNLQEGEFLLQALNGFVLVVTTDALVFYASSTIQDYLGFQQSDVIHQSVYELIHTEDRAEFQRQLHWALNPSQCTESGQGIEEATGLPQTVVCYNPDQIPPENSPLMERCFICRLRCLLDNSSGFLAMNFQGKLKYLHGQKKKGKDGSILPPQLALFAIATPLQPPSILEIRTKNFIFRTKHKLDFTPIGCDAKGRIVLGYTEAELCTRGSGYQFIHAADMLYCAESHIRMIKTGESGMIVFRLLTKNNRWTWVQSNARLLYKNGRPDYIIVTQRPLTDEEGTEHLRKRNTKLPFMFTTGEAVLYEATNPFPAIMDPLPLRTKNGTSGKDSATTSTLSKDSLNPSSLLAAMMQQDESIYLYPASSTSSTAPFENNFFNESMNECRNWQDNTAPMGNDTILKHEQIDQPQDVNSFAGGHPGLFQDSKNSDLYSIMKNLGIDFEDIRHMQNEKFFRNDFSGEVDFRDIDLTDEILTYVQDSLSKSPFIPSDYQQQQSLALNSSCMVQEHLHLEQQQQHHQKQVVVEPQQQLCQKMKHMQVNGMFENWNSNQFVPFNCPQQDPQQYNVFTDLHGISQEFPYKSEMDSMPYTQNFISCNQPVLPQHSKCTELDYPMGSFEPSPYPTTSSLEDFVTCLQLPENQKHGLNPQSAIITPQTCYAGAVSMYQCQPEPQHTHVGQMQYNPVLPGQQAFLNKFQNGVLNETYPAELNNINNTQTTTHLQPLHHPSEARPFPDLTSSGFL
In short: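 HepG2 cells transiently transfected with cis-element-driven multiplexed reporter units; endogenous AhR activity read as reporter mRNA 24 h after dosing, via RT-PCR, 6-FAM labelling, HpaI digestion and capillary electrophoresis. Bidirectional fit relative to DMSO.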

[7] = ATG_AP_1_CIS: Attagene CIS-FACTORIAL HepG2 Assay for human Activator Protein 1 (AP-1) (AID 2282931); settings: HepG2 Attagene cis-factorial AP-1 reporter mRNA; actives raise or lower the signal
In short: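 After 24 h incubation with test chemical, RNA from transfected HepG2 cells was reverse-transcribed, amplified, fluorescently labelled and digested before capillary electrophoresis. Reporters were driven by cis-regulatory promoters; activity fitted bidirectionally versus DMSO.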

[8] = ATG_BRE_CIS: Attagene CIS-FACTORIAL HepG2 Assay for human Bone Morphogenetic Protein (BMP) Response Element (BRE) (AID 2282933); settings: HepG2 BMP response element reporter, Attagene transcription factor profiling; actives raise or lower the signal
In short: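 HepG2 cells transiently transfected with multiplexed cis-element reporter units were dosed with chemical for 24 h. Reporter mRNA was measured by RT-PCR with fluorescent labelling, HpaI digestion and capillary electrophoresis; bidirectional fitting relative to DMSO.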

[9] = biological target: Retinoic acid receptor alpha (Homo sapiens) (UniProt P10276); assay: ATG_DR5_RAR_CIS: Attagene CIS-FACTORIAL HepG2 Assay for human Retinoic Acid Receptor Alpha (RARE), DR5 submotif (AID 2282934); settings: HepG2 Attagene cis-factorial RARE DR5 reporter, mRNA; actives raise or lower the signal
Retinoic acid receptor alpha (Homo sapiens), sequence (P10276 whole entry, looked up): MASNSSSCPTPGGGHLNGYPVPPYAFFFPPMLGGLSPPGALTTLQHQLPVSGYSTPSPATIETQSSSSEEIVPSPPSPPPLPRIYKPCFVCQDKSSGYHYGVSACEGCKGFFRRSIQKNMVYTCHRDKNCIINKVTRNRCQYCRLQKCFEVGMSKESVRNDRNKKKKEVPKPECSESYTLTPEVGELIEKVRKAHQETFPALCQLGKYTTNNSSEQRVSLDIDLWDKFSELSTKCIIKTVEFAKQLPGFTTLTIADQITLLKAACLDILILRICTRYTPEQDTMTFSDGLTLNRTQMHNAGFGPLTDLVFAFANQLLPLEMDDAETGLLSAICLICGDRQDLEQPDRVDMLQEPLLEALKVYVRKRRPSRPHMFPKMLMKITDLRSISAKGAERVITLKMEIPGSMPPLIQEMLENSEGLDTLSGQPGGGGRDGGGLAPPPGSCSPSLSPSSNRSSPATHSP
In short: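 HepG2 cells transiently transfected with multiplexed reporter units; DR5 cis-element drives reporter through endogenous transcription factors. After 24 h dosing, reporter mRNA quantified by RT-PCR, fluorescent labeling, HpaI digestion and capillary electrophoresis; bidirectional fitting versus DMSO.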

[10] = biological target: Transcription factor E2F1 (Homo sapiens) (UniProt Q01094); assay: ATG_E2F_CIS: Attagene CIS-FACTORIAL HepG2 Assay for human E2F Transcription Factor 1 (AID 2282935); settings: HepG2 Attagene cis-reporter, E2F reporter RNA transcripts; actives raise or lower the signal
Transcription factor E2F1 (Homo sapiens), sequence (Q01094 whole entry, looked up): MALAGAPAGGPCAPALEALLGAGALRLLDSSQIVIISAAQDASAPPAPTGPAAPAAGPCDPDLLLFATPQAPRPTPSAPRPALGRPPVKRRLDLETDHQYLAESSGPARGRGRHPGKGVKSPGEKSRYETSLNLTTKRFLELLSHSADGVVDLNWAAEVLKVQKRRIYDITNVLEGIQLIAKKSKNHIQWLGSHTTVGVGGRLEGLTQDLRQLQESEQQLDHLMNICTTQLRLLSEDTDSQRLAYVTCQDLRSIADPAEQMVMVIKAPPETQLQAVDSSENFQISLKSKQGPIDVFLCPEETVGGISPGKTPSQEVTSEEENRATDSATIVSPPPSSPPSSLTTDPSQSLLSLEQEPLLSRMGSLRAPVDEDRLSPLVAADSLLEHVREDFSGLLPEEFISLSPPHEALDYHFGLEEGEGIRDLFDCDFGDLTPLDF
In short: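 Transient MRTU transfection of HepG2; 24 h compound exposure; RNA → oligo(dT) RT → PCR → FAM label → HpaI cut → CE fluorescence. Gain/loss of signal fit against DMSO.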

[11] = ATG_E_Box_CIS: Attagene CIS-FACTORIAL HepG2 Assay for human Enhancer Box (E-box) (AID 2282936); settings: HepG2 E-box cis-reporter transcription, actives raise or lower the signal
In short: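 Transiently transfected HepG2, endogenous TF-driven reporters, 24 h dosing. Readout: RT-PCR plus capillary electrophoresis of fluorescent reporter fragments. Gain or loss of signal fitted bidirectionally against DMSO baseline.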

[12] = ATG_M_61_CIS: Attagene CIS-FACTORIAL HepG2 Assay for M61 Transcription Factor (Internal Marker) (AID 2282937); settings: HepG2 Attagene CIS-FACTORIAL M61 internal marker reporter; actives raise or lower the signal
In short: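 Using transiently transfected HepG2 liver cells, reporter transcript levels were assessed 24 h post-dosing by RT-PCR and capillary electrophoresis. Changes in either direction were fitted relative to DMSO controls.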

[13] = ATG_EGR_CIS: Attagene CIS-FACTORIAL HepG2 Assay for human Early Growth Response 1 (EGR1) (AID 2282938); settings: HepG2 Attagene CIS-FACTORIAL EGR reporter mRNA; actives raise or lower the signal
In short: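 Fluorescent capillary-electrophoresis signal of reporter cDNA fragments serves as read-out. HepG2 cells bear transiently transfected cis-promoter reporter units and are exposed 24 h; gain- or loss-of-signal is fitted against DMSO.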

[14] = ATG_M_19_CIS: Attagene CIS-FACTORIAL HepG2 Assay for M19 Transcription Factor (Internal Marker) (AID 2282939); settings: HepG2 Attagene CIS-FACTORIAL M19 internal marker reporter; actives raise or lower the signal
In short: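 HepG2 cells transiently transfected with cis-regulated multiple reporter transcription units were dosed for 24 h; reporter mRNA was quantified by RT-PCR, 6-FAM primer-extension labelling, HpaI digestion and capillary electrophoresis, with bidirectional fitting against DMSO baseline.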

[15] = ATG_ERE_CIS: Attagene CIS-FACTORIAL HepG2 Assay for Estrogen Response Element (ERE) (AID 2282940); settings: HepG2 ERE cis-reporter, Attagene RNA transcript; actives raise or lower the signal
In short: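 HepG2 cells transiently transfected with cis-promoter-driven multiplexed reporter transcription units report endogenous TF activity. After 24 h compound exposure, reporter mRNA is quantified by RT-PCR with capillary electrophoresis fluorescence; bidirectional fitting versus DMSO baseline.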

[16] = ATG_Ets_CIS: Attagene CIS-FACTORIAL HepG2 Assay for human Erythroblast Transformation Specific (ETS) (AID 2282941); settings: HepG2 ETS cis-reporter transcription, actives raise or lower the signal
In short: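 Endogenous transcription factor activity read as reporter mRNA via RT-PCR and capillary electrophoresis, with gain or loss fitted bidirectionally against DMSO. Human HepG2 liver cells, transiently transfected CIS reporter constructs, 24 h exposure.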

[17] = biological target: Hepatocyte nuclear factor 3-beta (Homo sapiens) (UniProt Q9Y261); assay: ATG_FoxA2_CIS: Attagene CIS-FACTORIAL HepG2 Assay for human Forkhead box A2 (FOXA2) (AID 2282942); settings: HepG2 cis-reporter transcription factor activity, 24 h; actives raise or lower the signal
Hepatocyte nuclear factor 3-beta (Homo sapiens), sequence (Q9Y261 whole entry, looked up, the tested form may be a part): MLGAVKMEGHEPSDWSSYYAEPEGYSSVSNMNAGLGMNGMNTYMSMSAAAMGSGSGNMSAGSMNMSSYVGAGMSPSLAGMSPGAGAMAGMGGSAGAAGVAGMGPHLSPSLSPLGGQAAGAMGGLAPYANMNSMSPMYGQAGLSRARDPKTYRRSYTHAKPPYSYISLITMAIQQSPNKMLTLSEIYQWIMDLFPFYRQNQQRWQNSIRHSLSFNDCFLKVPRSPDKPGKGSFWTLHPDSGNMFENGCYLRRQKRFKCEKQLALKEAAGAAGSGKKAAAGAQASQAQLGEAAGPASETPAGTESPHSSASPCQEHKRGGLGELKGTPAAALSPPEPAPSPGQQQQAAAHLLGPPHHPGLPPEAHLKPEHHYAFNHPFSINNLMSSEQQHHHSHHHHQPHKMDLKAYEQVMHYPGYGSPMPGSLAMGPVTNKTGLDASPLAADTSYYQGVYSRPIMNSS
In short: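 Fluorescence signal of reporter cDNA fragments, separated by capillary electrophoresis, reflects endogenous transcription factor activity in transfected HepG2 after 24 h. Both increases and decreases fitted against DMSO.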

[18] = ATG_FoxO_CIS: Attagene CIS-FACTORIAL HepG2 Assay for human Forkhead box O (FoxO) (AID 2282943); settings: HepG2 Attagene cis-reporter, FoxO element, mRNA; actives raise or lower the signal
In short: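 HepG2 cells transiently transfected with cis-element-driven reporter units report endogenous FoxO activity. After 24 h chemical exposure, reporter mRNA quantified by RT-PCR, fluorescent labeling, HpaI digestion and capillary electrophoresis; bidirectional fit versus DMSO.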

[19] = ATG_GATA_CIS: Attagene CIS-FACTORIAL HepG2 Assay for human GATA Binding Protein (AID 2282944); settings: HepG2 GATA cis-element reporter, Attagene multiplex mRNA; actives raise or lower the signal
In short: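 HepG2 cells transiently transfected with multiplexed cis-element reporter units reflecting endogenous transcription factor activity; reporter mRNA measured after 24 h dosing by RT-PCR, 6-FAM labeling, HpaI digestion and capillary electrophoresis. Bidirectional fitting versus DMSO baseline.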

[20] = ATG_AP_2_CIS: Attagene CIS-FACTORIAL HepG2 Assay for human Activator Protein 2 (AP-2) (AID 2282932); settings: HepG2 AP-2 cis-reporter, Attagene transcription factor profiling; actives raise or lower the signal
In short: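 Read-out: fluorescent reporter mRNA via RT-PCR and capillary electrophoresis, 24 h post-dose in transiently transfected HepG2. Endogenous factors drive cis-promoter reporters; gain or loss of signal fitted bidirectionally against DMSO.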

Measured: AC50

C[Si]1(C)O[Si](C)(C)O[Si](C)(C)O[Si](C)(C)O[Si](C)(C)O1
active: [5] 36.2 µM
not listed: [20]
inactive: all other assays above

Nc1ccc(C(=O)O)cc1
active: [1] 50 µM
not listed: [20]
inactive: all other assays above

CC1OC(=O)C(C)OC1=O (stereo not given)
active: [1] 0.169 µM
not listed: [8]
inactive: all other assays above

Cc1cc(=O)[nH]c(=O)[nH]1
not listed: [8]
inactive: all other assays above

CC(=O)CC(=O)Nc1ccccc1C
not listed: [20]
inactive: all other assays above

CC(C)COC(=O)CC(C(=O)OCC(C)C)S(=O)(=O)O (stereo not given)
not listed: [8] | [20]
inactive: all other assays above

N=C1C=CC(=C(c2ccc(N)cc2)c2ccc(N)cc2)C=C1
active: [3] 168 µM | [4] 33.4 µM | [5] 27.6 µM | [6] 8.36 µM | [8] 33.4 µM | [11] 72.5 µM | [16] 25.4 µM | [18] 180 µM | [19] 26.2 µM
inactive: [1] | [2] | [7] | [9] | [10] | [12] | [13] | [17]
